SMILES strings stand for the structures. Inconclusive results are not listed. The source made the active and inactive calls. Unless noted, the call rests on the fitted dose curve; in most records, active means well fitted curve in the direction sought with a large enough effect in the repeat runs; inconclusive means weak or mixed curves; inactive means no such curve, though single readings can be large; an effect the other way counts as inactive or inconclusive.

A short description of assay [1]: qHTS assay to identify small molecule antagonists of the glucocorticoid receptor (GR) signaling pathway - cell viability counter screen (AID 720693; further: nearly all actives have a fitted effect of over 55% in size). (In general: qHTS replaces the single test concentration by a dilution series.)
Assay [2] is described as follows: qHTS assay for identifying genotoxic compounds that show differential cytotoxicity against isogenic chicken DT40 cell lines with known DNA damage response pathways - wild type cell line (AID 743012). Further: nearly all actives have a fitted effect of over 60% in size. Further: potency means the concentration at half of the fitted maximal effect. The procedure, abridged:
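Quantitative HTS on parental DT40 cells: 40 h compound treatment at 37 C/5% CO2, with viability then determined by CellTiter-Glo luminescence. Values serve as the DNA repair-proficient reference for differential cytotoxicity.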

Assay [3] is described as follows: qHTS assay for identifying genotoxic compounds that show differential cytotoxicity against isogenic chicken DT40 cell lines with known DNA damage response pathways - Rad54/Ku70 mutant cell line (AID 743015). Further: nearly all actives have a fitted effect of over 60% in size. Further: potency means the concentration at half of the fitted maximal effect.
Assay [4] can be described thus: qHTS assay to identify small molecule antagonists of the androgen receptor (AR) signaling pathway - cell viability counter screen (AID 743033; further: nearly all actives have a fitted effect of over 45% in size).
Assay [5] is described as follows: qHTS assay to identify small molecule antagonists of the androgen receptor (AR) signaling pathway using the MDA cell line - cell viability counter screen (AID 743041; further: nearly all actives have a fitted effect of over 45% in size). The procedure, abridged:
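MDA-kb2 AR-luc cells (MMTV-luciferase, AR/GR responsive) treated with compounds plus R1881 agonist for 16 h at 37C. CellTiter-Fluor added at 15.5 h; fluorescence read after 30 min in the same wells.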

Assay [6] is described as follows: qHTS assay to identify small molecule antagonists of the thyroid receptor (TR) signaling pathway - cell viability counter screen (AID 743064). Further: nearly all actives have a fitted effect of over 50% in size. The procedure, abridged: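 Fluorescence from CellTiter-Fluor, added after 23.5 h exposure at 37 °C, reported viability of GH3.TRE-Luc cells co-treated with compound and 1 nM T3. Measured in the same wells as the luciferase TR readout.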

The nature of assay [7]: qHTS assay to identify small molecule antagonists of the thyroid receptor (TR) signaling pathway (AID 743065). Further: series mostly up to about 70 µM; nearly all actives have a fitted effect of over 55% in size. A digest of the protocol: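 GH3.TRE-Luc rat pituitary cells (two TREs driving luciferase) were dosed with compound, then stimulated with 1 nM T3 (final) for 23.5 h at 37 C. ONE-Glo luminescence was the read-out, with CellTiter-Fluor fluorescence as the cytotoxicity counter-screen.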

Assay [8] concerns thyroid hormone receptor (rat, GH3 cells). Kind of assay: qHTS assay to identify small molecule agonists of the thyroid receptor (TR) signaling pathway (AID 743066; calls by dose curve).
In assay [9] the target is Estrogen receptor (Homo sapiens) (UniProt P03372). Nature of the assay: qHTS assay to identify small molecule antagonists of the estrogen receptor alpha (ER-alpha) signaling pathway (AID 743069; active means well fitted curve in the direction sought with a large enough effect in the signal ratio in the repeat runs, not every such curve was filed as active; the % refers to the signal ratio). The procedure, abridged:
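HEK293 ER-alpha-UAS-bla GripTite cells, held overnight in 2% charcoal-stripped FBS, 5,000 cells/well, preincubated 4 h, then compound plus 17beta-estradiol for 18 h at 37C. Beta-lactamase read by LiveBLAzer B/G FRET substrate, 2 h at room temperature.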

Assay [10] can be described thus: qHTS assay to identify small molecule antagonists of the estrogen receptor alpha (ER-alpha) signaling pathway - cell viability counter screen (AID 743074; calls by dose curve;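 further: HEK293 cells carrying ER-alpha-UAS-bla reporter stimulated with 17beta-estradiol; nearly all actives have a fitted effect of over 45% in size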).
For assay [11], the target named is Estrogen receptor (Homo sapiens) (UniProt P03372). Kind of assay: qHTS assay to identify small molecule agonists of the estrogen receptor alpha (ER-alpha) signaling pathway (AID 743075; calls by dose curve).
Estrogen receptor (Homo sapiens), sequence (P03372 whole entry, looked up): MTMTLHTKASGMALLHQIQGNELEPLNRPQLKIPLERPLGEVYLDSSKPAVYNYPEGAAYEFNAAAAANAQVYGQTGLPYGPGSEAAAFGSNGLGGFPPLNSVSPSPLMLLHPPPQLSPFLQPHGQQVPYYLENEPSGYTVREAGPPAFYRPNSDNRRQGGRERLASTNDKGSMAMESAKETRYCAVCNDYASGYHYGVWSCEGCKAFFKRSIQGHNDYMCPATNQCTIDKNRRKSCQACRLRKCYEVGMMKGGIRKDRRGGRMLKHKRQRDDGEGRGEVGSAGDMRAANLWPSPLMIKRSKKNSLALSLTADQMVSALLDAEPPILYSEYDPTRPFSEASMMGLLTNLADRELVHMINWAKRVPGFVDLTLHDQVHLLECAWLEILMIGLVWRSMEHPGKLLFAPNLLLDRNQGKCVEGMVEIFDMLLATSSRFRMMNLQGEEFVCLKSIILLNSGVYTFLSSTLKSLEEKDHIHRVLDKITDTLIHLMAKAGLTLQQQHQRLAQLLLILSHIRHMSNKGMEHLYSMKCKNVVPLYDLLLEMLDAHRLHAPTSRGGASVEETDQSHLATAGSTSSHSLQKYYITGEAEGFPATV
Assay [12] has the same target. Kind of assay: qHTS assay to identify small molecule agonists of the estrogen receptor alpha (ER-alpha) signaling pathway using the BG1 cell line (AID 743079). Further: nearly all actives have a fitted effect of over 20% in size.
Assay [13] is described as follows: qHTS assay to identify small molecule antagonists of the estrogen receptor alpha (ER-alpha) signaling pathway using the BG1 cell line (AID 743080; calls by dose curve;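 further: BG1 cells stimulated with 17beta-estradiol alongside compound; series mostly up to about 70 µM; nearly all actives have a fitted effect of over 25% in size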). The procedure, abridged:
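Readout is ONE-Glo luminescence, taken 30 min at room temperature after reagent addition, preceded by a CellTiter-Fluor viability read; BG1-Luc-4E2 cells had received compound and 17beta-estradiol for 21.5 h at 37 C.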

The nature of assay [14]: qHTS assay to identify small molecule antagonists of the estrogen receptor alpha (ER-alpha) signaling pathway using the BG1 cell line - cell viability counter screen (AID 743081).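 Further: compound given together with 17beta-estradiol as the ER stimulus; series mostly up to about 70 µM; nearly all actives have a fitted effect of over 45% in size.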
A further assay has as its target Aromatase (Homo sapiens) (UniProt P11511). Kind of assay: qHTS assay to identify aromatase inhibitors (AID 743083). Further: series mostly up to about 70 µM; nearly all actives have a fitted effect of over 55% in size.
Assay [15] deals with Androgen receptor (Homo sapiens) (UniProt P10275). Nature of the assay: qHTS assay to identify small molecule antagonists of the androgen receptor (AR) signaling pathway (AID 743035; active means well fitted inhibition curve with a large enough effect in the signal ratio in the repeat runs, not every such curve was filed as active; the % refers to the signal ratio). A digest of the protocol: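 Cell line: GeneBLAzer AR-UAS-bla GripTite (HEK293). Stimulus: R1881 added after compound. Exposure: 16 h, 37C, 5% CO2. Readout: LiveBLAzer B/G FRET fluorescence after 2 h at room temperature.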
Androgen receptor (Homo sapiens), sequence (P10275 whole entry, looked up): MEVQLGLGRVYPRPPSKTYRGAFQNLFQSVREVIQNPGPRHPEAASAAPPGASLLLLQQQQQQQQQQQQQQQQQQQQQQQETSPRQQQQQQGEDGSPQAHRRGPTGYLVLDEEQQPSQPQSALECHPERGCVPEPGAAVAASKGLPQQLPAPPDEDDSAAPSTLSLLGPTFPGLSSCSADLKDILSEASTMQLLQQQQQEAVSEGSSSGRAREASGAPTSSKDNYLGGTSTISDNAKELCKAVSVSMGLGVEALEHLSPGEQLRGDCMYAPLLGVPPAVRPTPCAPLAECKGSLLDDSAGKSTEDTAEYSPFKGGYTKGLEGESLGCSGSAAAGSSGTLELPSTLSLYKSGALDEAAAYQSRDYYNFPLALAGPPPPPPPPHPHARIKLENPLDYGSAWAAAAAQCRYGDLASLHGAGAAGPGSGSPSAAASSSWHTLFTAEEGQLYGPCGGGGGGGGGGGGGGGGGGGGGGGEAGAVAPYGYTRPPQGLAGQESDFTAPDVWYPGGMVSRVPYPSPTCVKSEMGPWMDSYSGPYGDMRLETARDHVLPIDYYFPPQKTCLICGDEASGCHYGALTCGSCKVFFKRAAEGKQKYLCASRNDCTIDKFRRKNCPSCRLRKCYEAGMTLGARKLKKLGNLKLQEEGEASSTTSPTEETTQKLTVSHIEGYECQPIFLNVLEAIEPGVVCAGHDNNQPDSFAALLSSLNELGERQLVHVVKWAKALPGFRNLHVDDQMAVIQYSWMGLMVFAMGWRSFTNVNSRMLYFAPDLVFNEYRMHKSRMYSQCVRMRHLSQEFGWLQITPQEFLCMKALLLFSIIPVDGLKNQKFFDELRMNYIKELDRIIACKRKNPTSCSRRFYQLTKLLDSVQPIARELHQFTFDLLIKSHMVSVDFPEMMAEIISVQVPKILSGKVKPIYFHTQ

For assay [16] the target is unchanged. Kind of assay: qHTS assay to identify small molecule agonists of the androgen receptor (AR) signaling pathway (AID 743036; active means well fitted activation curve with a large enough effect in the signal ratio in the repeat runs, with a control signal flat, not every such curve was filed as active; the % refers to the signal ratio). The procedure, abridged: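 Fluorescence from a beta-lactamase FRET substrate served as read-out in AR-UAS-bla GripTite HEK293 cells. Cells were treated with DMSO-dissolved compounds for 16 h at 37C, then with LiveBLAzer B/G substrate for 2 h at room temperature.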

For assay [17] the target is unchanged. Kind of assay: qHTS assay to identify small molecule agonists of the androgen receptor (AR) signaling pathway using the MDA cell line (AID 743040; further: nearly all actives have a fitted effect of over 20% in size). The procedure, abridged: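 MDA-kb2 breast carcinoma cells carrying MMTV-luciferase (responsive to AR and GR), plated 5 h then treated 16 h with compounds at 37C, 0% CO2. Read-out was ONE-Glo luminescence after 30 min at room temperature.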

Assay [18] shares this target. Kind of assay: qHTS assay to identify small molecule antagonists of the androgen receptor (AR) signaling pathway using the MDA cell line (AID 743042; further: nearly all actives have a fitted effect of over 55% in size). The procedure, abridged: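 MDA-kb2 breast carcinoma cells carrying MMTV-luciferase (AR/GR responsive) were co-treated with compounds and the agonist R1881 for 16 h at 37C. Inhibition read as ONE-Glo luminescence; CellTiter-Fluor fluorescence measured in parallel for cytotoxicity.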

Aromatase (Homo sapiens), sequence (P11511 whole entry, looked up): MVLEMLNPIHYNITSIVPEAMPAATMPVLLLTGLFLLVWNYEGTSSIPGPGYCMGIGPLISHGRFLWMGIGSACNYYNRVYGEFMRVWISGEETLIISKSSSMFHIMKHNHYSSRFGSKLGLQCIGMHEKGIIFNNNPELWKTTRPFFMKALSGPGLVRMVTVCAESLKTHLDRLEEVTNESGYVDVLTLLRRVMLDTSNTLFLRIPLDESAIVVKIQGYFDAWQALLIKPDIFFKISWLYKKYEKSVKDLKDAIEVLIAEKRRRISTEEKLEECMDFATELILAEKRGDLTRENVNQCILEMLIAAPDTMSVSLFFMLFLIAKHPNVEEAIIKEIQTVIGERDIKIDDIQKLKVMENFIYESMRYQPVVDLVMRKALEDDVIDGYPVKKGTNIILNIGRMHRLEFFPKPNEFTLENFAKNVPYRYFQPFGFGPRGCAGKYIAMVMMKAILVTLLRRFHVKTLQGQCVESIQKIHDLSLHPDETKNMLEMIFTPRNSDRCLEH

On to `Cc1cccc(C(=O)O)c1[N+](=O)[O-]`, for which the Potency result in [1], in assay [2], in assay [3], in [6], in [7] and in assay [8] was “inactive” in each case. Further, the Potency result in assay [9], in assay [10], in [11] and in assay [12] was “inactive” throughout. Further, the call (in [4]; in [5]; in assay [13]; in assay [14]; with Aromatase (Homo sapiens)) was inactive.
Consider `O=C(Nc1cccc(C2=NCCN2)c1)Nc1cccc(C2=NCCN2)c1`, for which the Potency entry in [1], in assay [9], in assay [10] and in assay [11] was “inactive” each time. Moreover, the Potency in [2] is 11.9 µM (active); in [3] it was 18.8 µM (active). Further, the compound was called inactive (in assay [4]; in assay [5]; in [13]; in [14]; with Aromatase (Homo sapiens)).
For `CC(C)(C)NCCO`, the Potency entry in [1], in assay [2], in assay [3], in [6], in assay [7] and in assay [8] was “inactive” throughout. For the same compound, the Potency entry in assay [9], in assay [10], in assay [11] and in assay [12] was “inactive” each time. Besides, the result (in [4]; in assay [5]; in assay [13]; in assay [14]; with Aromatase (Homo sapiens)) was inactive.
For the compound `CCOC(=O)CCc1ccccc1`, the Potency result in assay [1], in assay [2], in assay [3], in assay [6], in assay [7] and in assay [8] was “inactive” throughout. For the same compound, the Potency entry in assay [10] was “inactive”. For the same compound, the compound was called inactive (in assay [4]; in assay [5]; in [14]; in the assay with Aromatase (Homo sapiens)).
`CC1=CC[C@H](CC=O)C1(C)C`: the Potency entry in assay [1], in assay [2], in [3], in assay [6], in assay [8] and in assay [9] was “inactive” each time. The Potency result in [10], in assay [11] and in [12] was “inactive” each time. In addition, the compound was classed as inactive (in [4]; in [5]; in [13]; in [14]; with Aromatase (Homo sapiens)).
Regarding `Cc1nc([N+](=O)[O-])cn1-c1ccc([N+](=O)[O-])cc1`, the Potency result in assay [1], in [2], in assay [3], in assay [7], in assay [8] and in assay [9] was “inactive” throughout. The Potency result in assay [10], in [11] and in assay [12] was “inactive” each time. In addition, the outcome (in [5]; in [13]; in assay [14]; with Aromatase (Homo sapiens)) was inactive.
Take `CC1=NN(c2ccc(S(=O)(=O)O)cc2)C(=O)C1N=Nc1ccccc1` (configuration not stated): the Potency entry in assay [1], in assay [2], in [3], in assay [7], in [8] and in [9] was “inactive” in each case. For the same compound, the Potency result in assay [10], in assay [11] and in assay [12] was “inactive” in each case. Further, the call (in [4]; in assay [13]; with Aromatase (Homo sapiens)) was inactive.
With `C[Si]1(C)N[Si](C)(C)N[Si](C)(C)N1`, the Potency result in [1], in [2], in assay [3], in [8], in assay [9] and in assay [10] was “inactive” each time. Further, the Potency result in assay [11] and in assay [12] was “inactive” throughout. For the same compound, the call (in assay [4]; in assay [5]; in assay [13]; in assay [14]; in the assay with Aromatase (Homo sapiens)) was inactive.
Take `COC(OC)C(C)c1ccccc1` (configuration not stated): the Potency entry in assay [1], in assay [2], in assay [3], in assay [15], in assay [6] and in assay [7] was “inactive” throughout. The Potency entry in assay [8], in assay [9], in [10], in assay [11] and in assay [12] was “inactive” each time. The outcome in assay [16], in [17], in [5], in assay [18], in [13] and in assay [14] was inactive. The compound was called inactive with Aromatase (Homo sapiens).
For the compound `Cc1ccccc1OCC1CO1` (configuration not stated), the Potency entry in [1], in assay [2], in assay [3], in assay [6], in [7] and in assay [8] was “inactive” in each case. Further, the Potency entry in assay [9], in assay [10], in assay [11] and in assay [12] was “inactive” throughout. Further, the compound was called inactive (in [4]; in [5]; in [13]; in assay [14]; with Aromatase (Homo sapiens)).

For the origin of these results see PubChem BioAssay (Tox21).
